# Data as given in article PMC4336329 (PLoS ONE, 2015).
# About 14,000 (4.5%) of roughly 310,000 compounds showed an effect of 50% or more. Effects have a minus sign here. For the sample, strong results were picked, then their nearest neighbours and some compounds at random.
# Target: human ether-à-go-go-related gene (hERG) potassium channel (human, UniProt Q12809)
# Test: primary screen, population patch clamp on CHO cells stably expressing hERG; higher = less effect of the substance
# 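Also: peak tail current of the secondary pulse compared with the same well before compound.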
# human ether-à-go-go-related gene (hERG) potassium channel, sequence (Q12809 whole entry, looked up): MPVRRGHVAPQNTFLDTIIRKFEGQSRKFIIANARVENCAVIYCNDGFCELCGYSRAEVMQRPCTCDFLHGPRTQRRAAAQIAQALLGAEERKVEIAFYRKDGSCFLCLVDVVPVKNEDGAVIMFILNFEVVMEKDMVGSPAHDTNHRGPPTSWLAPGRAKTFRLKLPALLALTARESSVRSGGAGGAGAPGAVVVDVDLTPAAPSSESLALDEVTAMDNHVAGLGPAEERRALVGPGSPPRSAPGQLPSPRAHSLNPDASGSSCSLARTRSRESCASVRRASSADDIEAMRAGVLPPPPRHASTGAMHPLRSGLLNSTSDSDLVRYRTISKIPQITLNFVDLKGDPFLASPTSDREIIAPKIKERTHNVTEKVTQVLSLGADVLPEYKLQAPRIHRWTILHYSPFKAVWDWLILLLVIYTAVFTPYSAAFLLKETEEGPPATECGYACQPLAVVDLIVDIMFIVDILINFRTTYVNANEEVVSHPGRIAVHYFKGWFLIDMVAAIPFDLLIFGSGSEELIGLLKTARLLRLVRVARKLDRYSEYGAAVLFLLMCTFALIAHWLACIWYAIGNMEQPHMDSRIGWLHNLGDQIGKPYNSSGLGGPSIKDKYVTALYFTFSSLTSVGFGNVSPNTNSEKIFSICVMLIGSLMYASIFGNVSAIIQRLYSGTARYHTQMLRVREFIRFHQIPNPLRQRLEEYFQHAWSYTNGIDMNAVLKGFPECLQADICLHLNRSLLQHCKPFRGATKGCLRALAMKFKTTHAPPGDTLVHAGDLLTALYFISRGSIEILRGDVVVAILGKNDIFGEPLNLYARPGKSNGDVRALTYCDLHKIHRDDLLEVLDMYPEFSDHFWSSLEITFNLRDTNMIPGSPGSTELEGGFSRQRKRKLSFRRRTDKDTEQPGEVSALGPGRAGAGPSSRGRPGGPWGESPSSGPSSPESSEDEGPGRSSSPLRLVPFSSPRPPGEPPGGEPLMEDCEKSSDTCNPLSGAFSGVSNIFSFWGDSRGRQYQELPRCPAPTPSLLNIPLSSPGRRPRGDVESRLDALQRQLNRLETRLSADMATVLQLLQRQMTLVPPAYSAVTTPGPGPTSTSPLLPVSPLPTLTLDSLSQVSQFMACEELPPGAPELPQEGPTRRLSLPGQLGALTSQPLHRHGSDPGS
row,SMILES,"hERG current change (%, negative = inhibition) at 10uM [%]"
1,CCN(CC)S(=O)(=O)c1cc(-c2nnc(-c3ccc(Br)cc3)o2)ccc1Br,12.7
2,C=CCn1c(Cc2cccs2)nnc1SCC(=O)Nc1cc(OC)cc(OC)c1,-27.8
3,Cc1ccc2cc(C)c3nnc(SCC(=O)Nc4nc5c(s4)CCCC5)n3c2c1C,-53.8
4,CCOC(=O)C1CCCN(CCC(=O)Nc2ccc(C)c(C)c2)C1.Cl (stereo not drawn),-44.8
5,CN(C)c1ccc(C=NCCC2(c3ccccc3)CCOC(C)(C)C2)cc1 (stereo not drawn),15.3
6,O=C(NCCc1ccccc1)c1ccc(Cl)cc1[N+](=O)[O-],-0.169
7,Cn1cc(CN2CCCC(C(=O)c3nccn3C)C2)c(-c2cccc(Cl)c2)n1 (stereo not drawn),-31.1
8,C=C(C)CNC(=S)NN=C1c2ccccc2-c2ccccc21,6.79
9,c1cc(OCCCN2CCCCC2)ccc1CN1CCCCC1,14.1
10,O=C(NCCC1CCCCN1S(=O)(=O)c1ccccc1)C(=O)Nc1ccc(F)cc1F (stereo not drawn),2.67
11,CCN1/C(=C2\SC(=S)N(Cc3ccccc3)C2=O)Sc2ccccc21,13.6
12,Cc1ccc2cc3c(nc2c1)N(c1ccccc1)CC3,2.24
13,Cc1nc(NC(CC(C)C)C(=O)O)c2nc(C)oc2n1 (stereo not drawn),-3.03
14,Cc1ccc(NC(=O)C2CCN(S(=O)(=O)c3cccs3)CC2)cc1C,-31.1
15,COc1ccc(-n2nc(C(=O)NCC(=O)N3CCN(c4ccccc4OC)CC3)c3ccccc3c2=O)c(OC)c1,-18.4
16,CC1(OC(=O)CCc2ccccc2)C(=O)C=C2C=C(c3ccc(C#N)cc3)N(CCc3ccccn3)C=C2C1=O (stereo not drawn),-51.8
17,C/C(=N\NC(=O)c1ccn(C)n1)c1ccc(NC(=O)c2cccc(F)c2)cc1,8.11
18,Cc1nn(-c2ccccn2)c2c1-c1nc(N)ncc1CC2,5.03
19,COc1ccc(CCNC(=O)C2CC(c3cccc([N+](=O)[O-])c3)=NO2)cc1 (stereo not drawn),-21.8

row,SMILES,"hERG current change (%, negative = inhibition) at 10uM [%]"
1,CCCCn1c2ccc(F)cc2c2nnc(SCCN3CCOCC3)nc21,-55.4
2,CCOC(=O)N1CCN(C(=O)CSc2nc3c([nH]c4ccccc43)c(=O)n2CCOC)CC1,-65.1
3,Cc1cccc(-c2noc(-c3ccc(F)cc3)n2)c1,15.1
4,CC(C)CC(C(=O)OCC(=O)c1c(N)n(C)c(=O)n(C)c1=O)N1C(=O)c2ccccc2C1=O (stereo not drawn),-27
5,CCC(CO)[n+]1c(C)cc(/C=C2\Sc3ccccc3N2Cc2ccccc2)cc1C.[Br-] (stereo not drawn),-75.6
6,O=S(=O)(NCc1cccnc1)c1ccc(Cl)s1,6.91
7,CCn1cc(CN2CCc3c([nH]c4ccccc34)C2c2cccc(OC)c2OC)c(C)n1 (stereo not drawn),7.99
8,CN(C)CCCN(C(=O)c1sc2ccccc2c1Cl)c1nc2ccc(F)cc2s1.Cl,-19.7
9,O=C(CO/N=C/c1c(Cl)cccc1Cl)NNC(=O)c1ccc(Cl)cc1,8.46
10,COCCCNC(=O)c1ccc2c(c1)ncn2-c1ccccc1OC,-1.73
11,COC(=O)c1cc(S(=O)(=O)NCC2CCN(Cc3ccccc3F)CC2)c[nH]1,-21.4
12,CCN1CCN(C(CNS(=O)(=O)c2cccs2)c2cccnc2)CC1 (stereo not drawn),-61.4
13,Cc1cc(CN2CCC(n3nccc3NC(=O)c3ccccc3Cl)CC2)cc(C)c1O,-74.2
14,CCCCNCCCOc1cc(Cl)ccc1Cl.O=C(O)C(=O)O,-54.3
15,CC(C)N1CCc2c(sc(NC(=O)Cc3ccccc3)c2C#N)C1.Cl,-16
16,CCOC(=O)C1CCCN(C2=NC(=O)/C(=C/c3ccc(N(C)C)cc3)S2)C1 (stereo not drawn),-24.9
17,CCC(=O)N1c2ccc(S(=O)(=O)NCCc3ccc(OC)c(OC)c3)cc2CC1C (stereo not drawn),10.3
18,C=CCn1c(-c2cccc(OC)c2OC)n[nH]c1=S,-24.3
19,O=C(COC(=O)CC1SC(N2CCCC2)=NC1=O)Nc1c(F)c(F)c(F)c(F)c1F (stereo not drawn),-12.6

row,SMILES,"hERG current change (%, negative = inhibition) at 10uM [%]"
1,O=C(Nc1nccs1)c1cc(Cl)ccc1[N+](=O)[O-],-9.55
2,CCN1C(=O)CC(N2CCN(c3ccc(OC)cc3)CC2)C1=O (stereo not drawn),-9.88
3,CC(CCN1CCN=C1Nc1ccccc1)c1ccccc1 (stereo not drawn),-33.8
4,OCC[C@H]1C[C@@H](O)[C@H](O)[C@]2(OCc3ccccc32)O1,-0.346
5,Cc1ccc(C(CNS(=O)(=O)c2ccc(F)cc2)N2CCN(C)CC2)cc1 (stereo not drawn),-58.3
6,CCOC(=O)C1=C(C)N(C)C(=O)NC1c1ccccc1OC (stereo not drawn),-12.1
7,O=C(/C=C/c1ccccc1)C1C(=O)c2ccccc2C1=O,-0.201
8,CC1(C)Cc2ccccc2-c2nnc(SCC(=O)N3CCN(c4ccccc4)CC3)n21,-73.7
9,c1ccc(COc2ccccc2CNc2nn[nH]n2)cc1,13.1
10,COc1ccc(NP(=O)(Nc2ccc(OC)cc2)Oc2ccccc2)cc1,-13.9
11,Cc1nc(-c2cccc(S(=O)(=O)N3CCCCCC3)c2)cs1,-23.2
12,COC(=O)CN1C(=S)N(C)C(=O)/C1=C/c1cccs1,5.21
13,CCOc1ccccc1NC(=O)CSc1nnc(Cn2c(=O)sc3ccccc32)n1C,-61.9
14,COc1ccc(-c2nc(Cn3c(SCc4ccc(C)cc4)nc4ccncc43)c(C)o2)cc1OC,-52
15,COc1ccccc1N1CCN(C(=O)CSc2nc3ccccc3c(=O)n2CC2CCCO2)CC1 (stereo not drawn),-67.6
16,CC(=O)c1c(N2CCN(Cc3ccccc3)CC2)[nH]c(-c2ccccc2)nc1=S,2.17
17,CC(=O)N1CCCN(Cc2cn(-c3cc(C)ccc3C)nc2-c2ccccc2)CC1,-30.3
18,CCCC(=O)N1CCN(c2ccc(NC(=O)c3cccs3)cc2)CC1,-18.2
19,CC(C)(C)c1ccc(-c2cc(C(=O)NNC(=O)Nc3ccccc3)c3ccccc3n2)cc1,13.6
